Assay results reported in PubChem BioAssay AID493131 (Broad Institute, 2011).
Out of some 340,000 compounds screened, about 3,300 (0.97%) were called active.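 Rule for the calls: active = mean activation above about 17%, with every replicate also reaching it (limit read from the data, passing the limit was not always enough); inconclusive = only one of the two conditions met; inactive = the rest.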 Shown is part of a subset that was picked to be rich in actives.

Molecular target: Protein FosB (Mus musculus) (UniProt P13346)
Sequence (P13346 whole entry, looked up): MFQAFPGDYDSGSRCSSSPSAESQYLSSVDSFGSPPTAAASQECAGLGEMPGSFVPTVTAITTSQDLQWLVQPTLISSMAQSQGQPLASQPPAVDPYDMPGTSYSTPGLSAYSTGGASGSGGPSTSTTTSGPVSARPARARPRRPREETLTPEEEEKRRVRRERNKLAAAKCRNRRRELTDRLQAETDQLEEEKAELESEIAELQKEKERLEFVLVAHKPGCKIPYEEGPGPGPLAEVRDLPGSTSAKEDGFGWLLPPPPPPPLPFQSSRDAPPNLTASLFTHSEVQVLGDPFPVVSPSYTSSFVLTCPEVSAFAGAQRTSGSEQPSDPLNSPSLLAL
Assay: activators of delta FosB homodimer, primary screen, biochemical, fluorescence polarization, TAMRA-CDK5 oligo, single point (AID 493131);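 note: fluorescence polarization rise as delta FosB binds a TAMRA Cdk5 AP-1 oligo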
Conditions: purified delta FosB, at 25 µM, hits give high values, percent of positive-control signal above neutral wells

activation, active:
Cc1ccc(NC(=O)COc2ccc(/C=C3/NC(=O)NC3=O)cc2)cc1 73.1%
Cc1ccc(-c2cc(C(=O)N/N=C/C=C/c3ccccc3)n[nH]2)o1 23.5%
CCCCNC(=O)C(C)N(CCN(C)C)C(=O)CCCCCN1C(=O)NC(c2ccc(Cl)cc2)C(C(=O)OCc2ccccc2)=C1C (stereo not drawn) 18.2%
CCOc1ccc(-n2c(SCC(=O)Nc3ccc(OC)cc3)nc3sc4c(c3c2=O)CCN(C)C4)cc1 50.3%
CNc1nc(Nc2ccc(C)c(Cl)c2)nc(N)c1[N+](=O)[O-] 60.7%
Cc1nc2cc(NC(=O)CSc3nc4c(C)cccc4cc3C#N)ccc2s1 61.2%
O=C(Cc1csc(Nc2nc(=S)[nH]c3ccccc23)n1)NCCCN1CCN(c2cccc(Cl)c2)CC1 34.1%
C#CCOCCOCCOCCNc1nc(N2CCN(C(=O)C(Cc3ccc(O)cc3)n3cc(C(N)CC(C)C)nn3)CC2)nc(N2CCN(C(=O)C(Cc3ccc(O)cc3)n3cc(C(N)C(C)CC)nn3)CC2)n1 (stereo not drawn) 22.4%
c1ccc(C[C@H]2CNCCN2CCC23CC4CC(CC(C4)C2)C3)cc1 20.1%
COc1cccc(/C=C2/SC(=S)N(CC(=O)NC3C=CS(=O)(=O)C3)C2=O)c1 (stereo not drawn) 35.9%
CCOc1ccccc1NC(=O)Cn1nnc(C(=O)NCc2cccs2)c1N 28.6%
COc1ccc(-n2c(SCC(=O)Nc3sc4c(c3C#N)CCCC4)nnc2-c2ccc(O)cc2)cc1 23.1%

activation, inactive:
COc1ccccc1OCC(O)CN1CCOCC1 (stereo not drawn) -1.24%
COC(=O)C1=C(O)/C(=C/c2ccc(OCC(=O)Nc3ccccc3)cc2)N=C1C 13.8%
COc1cc2[nH]c(=O)n(CCC(=O)NC3CCN(Cc4ccccc4)CC3)c(=O)c2cc1OC -7.1%
COC(=O)C1=C(C)N(c2ccc(C)cc2)/C(=C/c2ccc(O)cc2)C1=O -7.3%
CCCSc1nc2sc3c(c2c(=O)n1-c1ccc(OC)cc1)CCN(C)C3 -14.7%
COc1ccc(-c2cc3nc(C)c(CCC(=O)NC(C)CCc4ccco4)c(C)n3n2)c(OC)c1 (stereo not drawn) -2.13%
CS(=O)(=O)N(CC(=O)N1CCN(Cc2ccccc2)CC1)c1ccc2c(c1)OCCO2 -2.7%
COc1ccccc1C(=O)COC(=O)CNS(=O)(=O)c1ccc(NC(C)=O)cc1 -5.62%
Oc1c(C(c2ccco2)N2CCC3(CC2)OCCO3)sc2ncnn12 (stereo not drawn) -7.56%
CN1CCN(CCCNC(=O)c2cc3c(=O)oc4ccccc4c3s2)CC1 -39.5%
Cc1nn(C)cc1CNC(=O)Nc1ccc(Cl)cc1 -6.86%
O=C1CC(Sc2ncn[nH]2)C(=O)N1c1ccccc1 (stereo not drawn) 1.52%
O=C(CSc1nnc(Cn2cnc3ccccc32)o1)c1ccccc1 -10.9%
CC(Sc1nnnn1C1CCCCC1)C(=O)O (stereo not drawn) 1.4%
CCOC(=O)N1CCN(C(=O)C2CCCN(c3ncnc4c3sc3cccc(F)c34)C2)CC1 (stereo not drawn) -16.9%
COc1ccc(NC(=O)CCC(=O)N2CCN(S(=O)(=O)c3ccc(C)cc3)CC2)c(OC)c1 -2.45%
CCCOc1ccc(C(=O)CCC(=O)OC(C)C(=O)Nc2ccc(NC(C)=O)cc2)cc1 (stereo not drawn) 11.5%
CN(C)CCN(C(=O)C1CCCCC1)c1nc2cc3c(cc2s1)OCO3 7.71%
COc1cccc(-c2cc3nc4c(c(N5CCC6(CC5)OCCO6)n3n2)CCCC4)c1 -1.84%
Nc1nonc1-n1nnc(C(=O)N/N=C/C2CCCCC2)c1-c1ccccc1 -11.3%
O=C(CN1CCN(S(=O)(=O)c2ccc(Cl)s2)CC1)N1CCCCC1 -6.89%
CCOc1ccc(CNC(=O)C2CCCN(c3nnc(C)c4c(C)n(-c5ccccc5)nc34)C2)cc1 (stereo not drawn) -5.11%
C=CCn1c(=O)n(C)c2c(=O)n(C)c(=O)n(C)c21 -1.42%
Nc1ccn(CC(=O)N2CCN(c3ccccn3)CC2)c(=O)n1 -4.48%
CC(C)NS(=O)(=O)c1ccc(OCC(=O)Nc2ccc3c(c2)OCCO3)cc1 -10.5%
Cc1ccc(NC(=O)Cn2nnc(C(=O)NCc3ccco3)c2N)c(C)c1 14.6%
O=C(NCc1ccco1)c1ccc(Cn2c(=O)c3sccc3n(Cc3ccc(F)cc3)c2=O)cc1 -6.02%
O=C(NC1CCCC1)C(c1ccc(Cl)cc1)N(C(=O)c1csnn1)C1CC1 (stereo not drawn) -6.23%
O=C(NCc1cccnc1)C12CC3CC(CC(C3)C1)C2 0.989%
Cc1cc(Nc2cc(N3CCN(C)CC3)nc(Sc3ccc(NC(=O)C4CC4)cc3)n2)n[nH]1 3.28%
CCOc1ccc(NC(=O)c2ccc(CSc3nnnn3C)cc2)cc1 -3.33%
Cc1ccc(C(=O)NNc2ncnc3ccccc23)cc1 -2.14%
O=C(CCCn1c(=O)[nH]c2cc(Cl)ccc2c1=O)NCCN1CCN(c2ccccc2)CC1 -5.22%
Cn1ccnc1SCC(=O)Nc1ccc2c(c1)OCCO2 -4.18%
O=C(O)c1ccc(S(=O)(=O)c2ccccc2)s1 0.96%
CC1COc2ccccc2N1C(=O)c1cccnc1Cl (stereo not drawn) -2.06%
CC(Sc1nncn1C)C(=O)Nc1ccccc1-c1ccccc1 (stereo not drawn) -4.45%
CC(=O)Nc1ccc(S(=O)(=O)N2CCN(CCCOc3cc(C)ccc3C)CC2)cc1 0.131%
COc1cccc(/C=C2\Sc3ccc(C(=O)NCC4CCCO4)cc3N(C)C2=O)c1 (stereo not drawn) 0.556%
N#CC(C#N)=CN=c1ccn(Cc2ccc(Cl)cc2Cl)cc1 -0.0405%
COc1ccc(NC(=O)CN(C)C(=O)c2ccc(NC3CC3)c([N+](=O)[O-])c2)cc1 4.11%
COC(=O)CN1C(=O)N/C(=C/c2ccc(OC)c(C)c2OC)C1=O -0.812%
COC(=O)c1cccnc1NC(=S)NC(C)C -6.13%
COc1ccc(C2=Nc3cc(C)ccc3OC2)cc1 -10.5%
COc1ccc(C2NC(=O)c3ccccc3N2)cc1 (stereo not drawn) -0.293%
COc1ccccc1OCC(=O)Nc1ccccc1C(=O)NC1CC1 -0.401%
